Measurements: PubChem BioAssay AID2536 (National Center for Advancing Translational Sciences (NCATS), 2010)

biological target: Pyruvate kinase PKM (Homo sapiens) (UniProt P14618); assay: Secondary Concentration-Response Assay for Activators of Human Muscle isoform 1 Pyruvate Kinase: for Probe SAR; conditions: purified hPK-M1, ATP production, Kinase-Glo luminescence
Description: NIH Chemical Genomics Center [NCGC]
Matthew G. Vander Heiden, M.D., Ph.D. [Harvard Medical School, 77 Avenue Louis Pasteur, Boston, MA 02115]
Human pyruvate kinase […] (hPK-M1) enzyme was supplied as a highly purified (>95% pure) preparation from Harvard Medical School and assayed for its ability to generate ATP from ADP using phosphoenolpyruvate (PEP) as a substrate. ATP generation was detected in a coupled reaction by luciferase-mediated luminescence, an ATP-dependent process. Pyruvate kinase substrates, PEP and ADP, were present in the assay at Km and approximately 10-fold below Km respectively. The enzyme was assayed at an intermediate level of activity to screen for both inhibitors and activators.
NCGC Assay Protocol Summary for M1-isoform:
Three uL of substrate mix (at r.t.) in assay buffer (50 mM Imidazole pH7.2, 50 mM KCl, 7 mM MgCl2, 0.01% Tween 20, 0.05% BSA) was dispensed into white solid bottom 1,536 well microtiter plates so that the final concentrations of substrates in the assay were 0.1 mM ADP and 0.5 mM PEP. 23 nL of compound were delivered by a pin tool and 1 uL of enzyme mix (final concentration of 1 nM) in assay buffer (4 degree Celsius) was added. Plates were incubated at room temperature for 1 hour. Two uL of detection mix (Kinase-Glo, Promega; at 4 degree Celsius protected from light) was added and luminescence read by a ViewLux (Perkin Elmer) at 1 second exposure/plate. Data were normalized to the uninhibited (row 31). Additionally, a no enzyme and 5-fold enzyme control was dispensed in row 32, split equally between the two conditions.

Sequence of Pyruvate kinase PKM (Homo sapiens) (P14618 whole entry, looked up, canonical isoform): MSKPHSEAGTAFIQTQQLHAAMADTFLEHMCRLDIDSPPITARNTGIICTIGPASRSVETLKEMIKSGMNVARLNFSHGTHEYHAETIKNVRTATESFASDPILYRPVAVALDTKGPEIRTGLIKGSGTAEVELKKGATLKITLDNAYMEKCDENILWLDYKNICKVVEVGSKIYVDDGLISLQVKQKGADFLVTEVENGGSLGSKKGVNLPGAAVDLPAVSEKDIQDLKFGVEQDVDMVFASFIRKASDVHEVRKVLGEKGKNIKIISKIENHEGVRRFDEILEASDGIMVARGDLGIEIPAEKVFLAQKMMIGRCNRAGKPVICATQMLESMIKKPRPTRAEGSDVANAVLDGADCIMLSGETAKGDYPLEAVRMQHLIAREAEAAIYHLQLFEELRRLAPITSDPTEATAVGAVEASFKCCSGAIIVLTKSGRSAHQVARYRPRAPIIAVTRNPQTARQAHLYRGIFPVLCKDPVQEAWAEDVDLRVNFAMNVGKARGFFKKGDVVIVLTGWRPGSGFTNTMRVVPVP

Max response, inactive:
Cc1ccc(NS(=O)(=O)c2cc3c(cc2Cl)CCC(=O)N3)cc1Cl 4.8%
O=C1CCc2cc(S(=O)(=O)Nc3cccc(B(O)O)c3)ccc2N1 -3.5%
Nc1cccc(S(=O)(=O)N2CCCN(S(=O)(=O)c3ccc4c(c3)OCCO4)CC2)c1 -0.314%
O=C1CCc2cc(S(=O)(=O)Nc3ccc4c(c3)CCC4)ccc2N1 -1.18%
Cc1ccc(NS(=O)(=O)c2ccc3c(c2)CCC(=O)N3)cc1Cl 8.72%
Cc1ccc(NS(=O)(=O)c2cc3c(cc2N(C)C)CCC(=O)N3)cc1C -0.287%
Cc1cc(NS(=O)(=O)c2ccc3c(c2)CCC(=O)N3)ccc1Cl -0.197%
O=C1CCc2cc([S+](=O)([O-])Nc3ccc(N[S+](=O)([O-])c4ccc5c(c4)CCC(=O)N5)cc3)ccc2N1 -0.299%
CNc1cccc(S(=O)(=O)N2CCCN(S(=O)(=O)c3ccc4c(c3)OCCO4)CC2)c1 3.54%
N#Cc1ccc(NS(=O)(=O)c2ccc3c(c2)CCC(=O)N3)cc1 5.23%
